Screening results: PubChem BioAssay, National Center for Advancing Translational Sciences (NCATS)
Luc counter – Counterscreen for Luciferase (Kinase-Glo TM) Inhibition. 0.28% of 200,000 active. Kinase-Glo luciferase, ATP luminescence, 8 min. AID 1379, 2008. Potency, µM (top dose mostly 38.3 µM), for inactives: at the top dose activity change, negative = inhibition, hits mostly inhibitors; also: nearly all actives have a fitted effect of over 60% in size
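Inhibition of Kinase-Glo luciferase light generation was assessed at 10 uM ATP in pH 7.2 imidazole buffer, with luminescence measured after eight minutes at ambient temperature.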
Gal4-VP16 FLuc – VP16 counterscreen qHTS for inhibitors of ROR gamma transcriptional activity; 3.5% of 310,000 active; AID 2546, 2010; Potency, µM (highest dose often 53.6 µM), for the others: at the highest dose activity, negative = inhibition, most hits filed as inhibitors; Drosophila S2 Gal4-VP16 UAS-luciferase, luminescence, 20 h;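 also: Gal4-VP16 expression switched on by copper sulfate through the metallothionein promoter; nearly all actives have a fitted effect of over 50% in size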
RORgamma inh – qHTS for inhibitors of ROR gamma transcriptional activity. 5.4% of 310,000 active. Nuclear receptor ROR-gamma (Mus musculus), P51450. Drosophila S2 Gal4-RORgamma UAS-luciferase reporter, 20 h. Potency, µM (top dose mostly 53.6 µM), inactives show top-dose activity change, negative = inhibition, actives largely listed as inhibitors; also: nearly all actives have a fitted effect of over 60% in size
Target sequence (P51450 whole entry, looked up, the tested form may be a part): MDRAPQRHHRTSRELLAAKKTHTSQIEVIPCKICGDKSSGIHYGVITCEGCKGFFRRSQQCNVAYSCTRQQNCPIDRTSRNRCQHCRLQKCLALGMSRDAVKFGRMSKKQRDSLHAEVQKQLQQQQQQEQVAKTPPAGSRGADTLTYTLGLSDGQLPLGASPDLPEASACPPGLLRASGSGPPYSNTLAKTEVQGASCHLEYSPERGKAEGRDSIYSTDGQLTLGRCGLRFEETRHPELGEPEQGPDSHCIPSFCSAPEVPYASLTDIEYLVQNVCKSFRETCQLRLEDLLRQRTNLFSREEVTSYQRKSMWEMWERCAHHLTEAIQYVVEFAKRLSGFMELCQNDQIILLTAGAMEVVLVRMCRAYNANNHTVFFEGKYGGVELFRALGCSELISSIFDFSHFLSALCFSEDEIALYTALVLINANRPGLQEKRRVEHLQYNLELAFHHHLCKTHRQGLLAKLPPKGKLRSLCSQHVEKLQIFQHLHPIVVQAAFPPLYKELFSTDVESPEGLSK
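Drosophila S2 cells stably expressing Gal4-DBD/mouse RORγ fusion under metallothionein promoter plus UAS-luciferase; compound 1 h, then 700 uM CuSO4 induction for 20 h at ambient temperature; inhibition read as reduced luminescence.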
* marks the source's active call; other numbers are inactive results; ? = inconclusive; · = not tested or not shown; [ ] = another dose, or the depositor's remark. Hits are enriched below; roughly 6.2% of the tested compounds scored in any of these assays. Calls follow the shape of the dose curve; as a rule, active = well fitted curve in the direction sought with a large enough effect; inconclusive = small, poorly fitted or top-dose-only effect, or another doubt; inactive = no such curve, though single readings can be large; an effect the other way counts as inactive or inconclusive. % is scaled to controls: 0 for no effect and ±100 for the full control effect; potency is read from the fitted curve at half-maximal effect.

SMILES | Luc counter | Gal4-VP16 FLuc | RORgamma inh
O=S(=O)(c1ccccc1)N1CCC2(CC1)CN(Cc1ccccc1)C2 | -2% | -13% | 3%
CCCc1ccc(/C=C2\C(=O)c3ccccc3C(O)=C2C(=O)OCC)cc1 | -6% | ? | 11µM*
Cc1cc(C)c2nc(NC(=O)c3cc(C)on3)sc2c1 | -5% | ? | 4.5µM*
O=C(Nc1ccc(Cl)cc1C(=O)NCc1cccnc1)c1ccc(Cl)cc1Cl | 1% | -1% | ?
N#CCCn1c(=O)c(-c2ccc(Cl)cc2)nc2cnc(Oc3cccc(Cl)c3)nc21 | -2% | 3% | 2%
Cc1cccc(CSC2=NCCN2S(=O)(=O)c2ccc(F)cc2)c1 | · | -8% | 25%
COc1ccc(C(=O)NNC(=O)C2=NN(c3ccccc3)C(=O)CC2)cc1 | · | 0% | -22%
CSc1cccc(CN2CCN(Cc3ccc(F)c(F)c3)C(CCO)C2)c1 (stereo unspecified) | · | 12% | -10%
N#Cc1cccc(NC(=O)N2CCC3(CC2)CCN(C(=O)c2ccco2)CC3)c1 | -2% | 0% | 32%
CSc1cccc(NC(=S)N2CCC(N(C)C3CCCCC3)CC2)c1 | 3% | 7% | -14%
COc1ccc(S(=O)(=O)N(C)C)cc1NS(=O)(=O)c1ccc(F)c(F)c1F | 4% | 13µM* | 4.5µM*
Cc1ccn2cc(-c3cc4ccccc4oc3=O)nc2c1 | 10µM* | ? | 2.5µM*
O=C(NC(=S)N1CCN(c2ccc([N+](=O)[O-])cc2)CC1)c1ccccc1 | 0% | 0.56µM* | 0.28µM*
C=C(C)CNC(=S)N/N=C1\CCCCc2ccccc21 | · | 1.8µM* | 1.4µM*
O=C(Nc1ccccc1)C1CC(=O)N(c2ccc3c4c(cccc24)CC3)C1 (stereo unspecified) | 3% | 4% | 31%
COc1c(Cl)cccc1-c1cn2ccccc2n1 | · | ? | 11µM*
COc1ccccc1C(=O)c1cc2ccc(O)cc2oc1=O | -1% | 10% | 20µM*
Cc1cccc(OCCCC(=O)Nc2ccc(Br)cc2)c1 | 2% | 4% | 55%
CCc1c(C)nc2ncnn2c1N1CCCC(C(=O)Nc2cc(F)ccc2C)C1 (stereo unspecified) | -3% | -7% | 32%
CSc1nc(-c2ccccc2)nc(N2CCOCC2)c1C(C)=O | 0% | -3% | -19%
Cc1nc2ccccc2n1CC(=O)NN | 0% | -9% | -17%
CS(=O)(=O)CCC(C(=O)Nc1ccc2c(c1)OCO2)N1Cc2ccccc2C1=O (stereo unspecified) | · | 1% | 24%
O=[N+]([O-])c1ccc(N2CCN(C(=S)Nc3ccc(F)cc3)CC2)cc1 | -3% | ? | ?
O=C(CSc1nnc(-c2ccccc2F)n1C1CC1)Nc1cccnc1Cl | 1% | 40µM* | ?
CCC[C@H](NC(=O)[C@H](Cc1ccc(O[S+](=O)([O-])O)cc1)NC(=O)OC(C)(C)C)C(=O)NCC(=O)N[C@@H](Cc1c[nH]c2ccccc12)C(=O)N[C@@H](CCC)C(=O)N[C@@H](CC(=O)OCCc1ccccc1)C(=O)O | · | -9% | 2%
SMILES | Luc counter | Gal4-VP16 FLuc | RORgamma inh
CC(NC(=S)Nc1ccc(OC(F)F)cc1OC(F)F)C(C)(C)C (stereo unspecified) | -2% | 16µM* | 7.9µM*
O=S(=O)(c1ccccc1)N1CCC2(CC1)CN(c1ccncc1)C2 | -5% | 3% | -10%
O=C(O)C1CCC[C@@H]2[C@@H]3CC(CN12)[C@@H]1CCCCN1C3 (stereo partly specified) | 0% | -1% | -13%
CNC(=S)NNC(=O)c1ccc(=O)n(Cc2cccc(C(F)(F)F)c2)c1 | 0% | -8% | ?
CN(CC(=O)Nc1ccccc1Cl)C(=O)COC(=O)Cc1c(F)cccc1Cl | · | ? | 10µM*
Cc1noc(C)c1-c1nc(N(C)Cc2ccco2)c2ccccc2n1 | · | -6% | -15%
CCC(C)c1ccccc1NC(=O)COC(=O)c1ccc2[nH]c3c(c2c1)CCCC3 (stereo unspecified) | -2% | 20µM* | 6%
FC(F)Sc1ccc(NC(=S)NC2CCCC2)cc1 | -2% | ? | 11µM*
COc1ccc(C/C(C)=N/NC(=O)C2COc3ccccc3O2)cc1 (stereo unspecified) | 2% | ? | 13%
CCc1ccccc1NC(=O)CC1SCCNC1=O (stereo unspecified) | 9% | -2%[10 µM] | 0%
COc1ccc(NC(=S)NN2CCOCC2)cc1OC | · | 1% | -27%
COC(=O)C(CO)NC(=O)C(C)NC(=O)CNC(=O)OCc1ccccc1 (stereo unspecified) | 1% | 0% | 15%
Cc1cc(/C=N/NC(=O)C(=O)N2CCCC2)c(C)n1-c1cccc(Br)c1 | · | -8% | 2%
CN1CC2([N+](=O)[O-])CC=C(OCCO)C([N+](=O)[O-])(C1)C2 (stereo unspecified) | 1% | -7% | -2%
CC(C)n1c(=S)[nH]c2cc(Cl)ccc21 | · | 20µM* | ?
COc1cc([N+](=O)[O-])ccc1NC(=O)CCCOc1cccc(C)c1C | 12% | ? | 20µM*
CC(=O)NNc1nc(-c2ccc(NC(C)=O)cc2)cs1 | -2% | ? | -5%
CN(C)C(=O)c1ccc(NC(=O)COc2ccc([N+](=O)[O-])cc2)cc1 | -2% | -5% | 0%
Cc1oc(-c2ccc(Cl)cc2)nc1CSCC(=O)NC1CCN(Cc2ccccc2)CC1 | · | -16% | 22%
O=C(O)c1ccc(NC(=S)NC(=O)c2ccc3ccccc3c2)cc1 | · | -4% | ?
